IL-1B inflam inh: inhibitors of inflammasome signaling (IL-1 beta secretion); THP-1 LPS/ATP IL-1B secretion, AlphaLISA, 16 h; active compounds read low; activity change, % at 57.5 µM; hit rate 4.7% among 360,000; AID 743279; in the data active = activity change below about -50%; inconclusive = mostly about -30% to -49%
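Secreted IL-1B measured by AlphaLISA bead assay after 16 h compound exposure of THP-1 cells; compounds (final up to 57.5 uM) added 1 h before LPS (250 ng/mL) and ATP (1.25 mM) stimulation; lower signal means less secretion.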
TDP1 cell noCPT: qHTS for Inhibitors of human tyrosyl-DNA phosphodiesterase 1 (TDP1): qHTS in cells in absence of CPT; AID 686978, 2013; Potency, µM (titrated, usually from 46.2 µM), for inactives: at the highest dose activity change, negative = growth inhibition, hits mostly inhibitors; DT40 Tdp1-/- hTDP1 cells, no CPT, ATP luminescence, 48 h; hit rate 15% among 420,000; note: potency is the fitted concentration of half-maximal effect; nearly all actives have a fitted effect of over 55% in size
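Stably hTDP1-transfected Tdp1-null chicken DT40 cells were treated with library compounds minus camptothecin and grown for at least 48 hr at 37 °C, after which cellular ATP was quantified by luminescence.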
HT1080 IDH1KD tx: HT-1080 IDH1 knockdown cell toxicity (counter line); HT-1080 IDH1 knockdown viability, ATP luminescence, 48 h; Potency, µM (series often up to 46.1 µM), for the others: top-dose activity, negative = toxicity, hits mostly cytotoxic; hit rate 2% among 360,000;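 note: potency is the fitted concentration of half-maximal effect; 0% = DMSO wells and -100% = cell-free medium wells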
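Luminescent ATP read-out (CellTiter-Glo, 10 min at room temperature) after 48 h compound exposure at 37 °C gave viability of IDH1-knockdown HT-1080 cells. Activity was normalised to DMSO and cell-free wells, then fitted as concentration-response curves.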
HT1080-NT tox: kills 2HG-producing HT-1080-NT fibrosarcoma cells; HT-1080-NT fibrosarcoma viability, CellTiter-Glo ATP luminescence, 48 h; Potency, µM (doses to about 46.1 µM), inactives show at the highest dose activity, negative = less viability, hits mostly cytotoxic; hit rate 1.6% among 360,000; AID 686970;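 note: NT is the 2HG producing partner of a matched IDH1 knockdown line; potency is the fitted concentration of half-maximal effect; 0% = DMSO-treated cells and -100% = media-only wells without cells; nearly all actives have a fitted effect of over 55% in size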
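Viability of the 2HG-overproducing fibrosarcoma line after 48 hours of compound exposure at 37 degrees C was determined by luminescence with CellTiter-Glo, and concentration-effect curves were then fitted and categorized.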
DT40 TDP1 CPT: DT40-hTDP1 cell growth loss with CPT; chicken DT40 Tdp1-/-;hTDP1 cells + 20 nM CPT, ATP luminescence, 48 h; Potency, µM (titrated, usually from 46.2 µM), inactives show top-dose activity change, negative = growth inhibition, actives largely listed as inhibitors; AID 686979; hit rate 12% among 420,000; note: potency is the fitted concentration of half-maximal effect; nearly all actives have a fitted effect of over 55% in size
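Cell growth measured by CellTiter-Glo luminescence after a minimum 48 h, 37 C compound exposure with 20 nM CPT in Tdp1-knockout DT40 cells stably expressing hTDP1, seeded 400/well; qHTS titration format.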
* = called active by the depositor; u = inconclusive; x = no result given; [ ] = another dose, or the depositor's remark. The list is not random: actives were taken first. Their share in the collection is about 19%. Unless noted, calls come from the whole dose curve; as a rule, active = well fitted curve in the direction sought with a large enough effect; inconclusive = small, poorly fitted or top-dose-only effect, or another doubt; inactive = no such curve, though single readings can be large; an effect the other way counts as inactive or inconclusive. Unless noted, % is set by controls: 0 for no effect and ±100 for the full control effect.

SMILES	IL-1B inflam inh	TDP1 cell noCPT	HT1080 IDH1KD tx	HT1080-NT tox	DT40 TDP1 CPT
O=C(Cc1ccc(NC(=O)C2CCN(C(=O)C3CCC3)CC2)cc1)Nc1cccc(C(=O)N2CCCCC2)c1	-2	-5%	1%	-2%	-15%
COc1ccc(-c2cn3c(n2)sc2cc(C(=O)N4CCCCC4)ccc23)cc1	x	21µM*	x	x	u
COc1cc(OC)c(/C=C2\SC(=O)N(CC(=O)Nc3ccccc3F)C2=O)c(OC)c1	-7	21µM*	1%	-1%	u
O=C(CSc1ccccc1)NCc1ccc2c(c1)CCN2C(=O)c1ccc(F)cc1	x	-20%	x	x	-3%
COc1ccc(S(=O)(=O)Nc2cccc3c2O[C@H](CN(C)S(=O)(=O)c2ccc(Cl)cc2)[C@H](C)CN([C@H](C)CO)C3=O)cc1	-18	18µM*	-9%	-8%	u
COc1ccc(S(=O)(=O)Nc2cccc3c2O[C@@H](CN(C)Cc2ccc(C(=O)O)cc2)[C@@H](C)CN([C@H](C)CO)C3=O)cc1	20	1%	11%	23%	-27%
N#C/C(=C/c1ccccc1[N+](=O)[O-])c1nnc2n1CCCCC2	-2	-2%	18%	17%	12%
CCOCC(=O)Nc1ccc(S(=O)(=O)NCC2CCCO2)cc1 (configuration not stated)	19	-10%	0%	5%	1%
CCOC(=O)c1c(C)n(C)c2ccc(O)c(CN(CC)CC)c12	-25	u	0%	4%	u
CN(C)S(=O)(=O)c1ccc(Cl)c(NC(=O)CN2CCN(Cc3ccc4c(c3)OCO4)CC2)c1	15	21µM*	-3%	0%	u
C=CCOc1ccc(C(=O)Nc2ncn[nH]2)cc1	-9	-23%	-4%	-3%	2%
Cc1ccc(S(=O)(=O)Nc2c(C)n(C)n(-c3ccccc3)c2=O)cc1C(=O)NCc1ccccc1	-17	u	4%	-2%	u
CN1/C(=C/C(=O)C2CC2)C(C)(C)c2ccccc21	40	23µM*	-4%	2%	u
CCCCc1c(O)nc(SCC(=O)c2ccccc2)n(-c2ccccc2)c1=O	25	2.6µM*	7%	2%	2.9µM*
Cc1ccc(-c2onc(C)c2C)cc1S(=O)(=O)NC1CCCCC1	x	26µM*	x	x	u
O=C(NCCCN1CCN(c2ccccc2)CC1)c1nnc(Cc2ccc(F)cc2)o1	x	26µM*	x	x	u
COc1ccc(C(CC(=O)N2CCCCC2)c2c(OC)cc(OC)c3ccc(=O)oc23)cc1 (configuration not stated)	-18	u	7%	-1%	21µM*
CCOc1ccc(S(=O)(=O)Nc2ccc(C(=O)N/N=C/c3c(C)nn(-c4ccccc4)c3N3CCCC3)cc2)cc1	-2	u	-4%	-11%	u
Cc1cnc2c(C)ccc(C)c2c1/C=C/c1ccc(N(C)C)cc1	x	16µM*	x	x	u
COc1cccc(-c2cc(C(=O)NCc3cccs3)no2)c1	18	-13%	15%	u	-26%
Cc1ccccc1N1C(=O)C2ON(c3ccccc3)C(c3ccco3)C2C1=O (configuration not stated)	12	2%	3%	13%	19%
O=C(Nc1ccc(F)cc1)C1CCCN(S(=O)(=O)c2ccc3[nH]c(=O)ccc3c2)C1 (configuration not stated)	5	u	3%	4%	u
O=C(OCc1cn([C@H]2CN(CC3CCCCC3)[C@@H](c3ccccc3)C[C@@H]2O)nn1)c1ccccc1	25	u	15%	9%	u
CCc1c(C)nc2[nH]nc(-c3ccccc3C)n2c1=O	-15	15µM*	-10%	-5%	u
COc1cnn(-c2ccc(C)cc2)c(=O)c1Br	-4	1%	21%	15%	1%
CCN(CC)C(=O)Cn1cc(SCC(=O)Nc2ccc(C)cc2)c2ccccc21	x	26µM*	x	x	u
O=C(Nc1c(-c2ccccc2)[nH][nH]c1=O)c1ccc(Br)cc1	12	5%	10%	12%	-11%
O=C(NC(=S)NCc1ccccc1)c1cccc(Cl)c1	-8	u	1%	5%	-6%
Cc1ccccc1C1CC(c2cccs2)Nc2nnnn21 (configuration not stated)	u	6.5µM*	-11%	-2%	-7%

Source: PubChem BioAssay (National Center for Advancing Translational Sciences (NCATS))
